# Assay results taken from PubChem BioAssay (NCI).
# The panel holds about 83,000 compounds, 20% with a hit somewhere; the sample as a whole holds those more often.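 Growth was measured after 48 h exposure to one concentration of compound in 96-well plates. Values under 10 count as active.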 A number with no mark means an inactive call. Activity calls are given as the source filed them.
# System: MDA-MB-435 melanoma
# Experiment: NCI-60 one-dose screen, 48 h (100 = growth as untreated, 0 = no growth, -100 = all killed)
# Conditions: 10 µM unless noted
row,Compound,growth
1,CCC1(C2CCCC2)NC(=O)NC1=O (configuration not stated),102%
2,COc1cc2c(cc1-c1c(C)noc1C)ncc1nc(C3CCC(F)(F)CC3)n(C3CCC(OC(F)F)CC3)c12 (configuration not stated),55.2%
3,O=C1Nc2ccc(F)cc2C12Nc1cc(Cl)ccc1S2 (configuration not stated),97.5%
4,COc1cccc(-c2nn(-c3ccccc3)cc2-c2ccnc(NCCNC(=O)Nc3ccc(Cl)c(Cl)c3)c2)c1,-66.9% (active)
5,O=C(Nc1ccccc1Cl)Oc1ccc(-c2ccccc2)cc1,101%
6,O=c1c2c3c(sc2n2c(-c4cn(-c5ccccc5)nc4-c4ccc(Cl)cc4)nnc2n1Cc1ccccc1)CCCC3,103%
7,CCOC(=O)c1c2ncccc2n2c(=O)n(-c3ccccc3C)nnc12,116%
8,C=C1C(=O)O[C@H]2[C@H]1CC/C(COC(=O)C(=O)c1c[nH]c3ccccc13)=C\CC[C@@]1(C)O[C@@H]21,-59.4% (active)
9,CCCCOc1nc2ccccc2cc1C1CNC(=O)c2ccccc2N1 (configuration not stated),-63.8% (active)
10,CCCCCCCC/C=C\CCCCCCCCOc1ccccc1CC(=O)NCC[N+](C)(C)C,95.6%
11,O=C1NC(=Nc2ccc(Cl)cc2)S/C1=C\c1cn(-c2ccccc2)nc1-c1ccccc1,90.1%
12,CC(C)(C)CC(C)(C)Nc1c(-c2ccncc2)nc2cnccn12,99.2%
13,Fc1ccc(CNc2c3ccccc3nc3ccccc23)cc1F,49.2%
14,Cc1cc(NCc2cc(Nc3ccnc4cc(Cl)ccc34)ccc2F)nc(N2CCN(c3ccccc3)CC2)n1,38.8%
15,COc1ccc2c(c1)O/C(=C\c1cccc(OCC(=O)Nc3nc4ccccc4s3)c1)C2=O,96.5%
16,CC(CN1CCCCC1)C(=O)c1ccccc1 (configuration not stated),104%
17,CCN(CC)CCCNc1ccc(Nc2ccc(OC)cc2)cc1,82.7%
18,C=C1C(=O)O[C@H]2[C@H]1CC/C(CNC(=O)/C=C/c1ccc(Cl)cc1Cl)=C\CC[C@@]1(C)O[C@@H]21,4.95% (active)
19,COc1cc(/C=C/C(=O)c2ccc(Nc3nc(Nc4ccc(F)cc4)nc(Nc4ccc(Cl)cc4)n3)cc2)cc(OC)c1OC,69.3%
20,O=C1Nc2ccccc2/C1=C/c1cn(C(=O)c2c(Cl)cccc2Cl)c2ccccc12,85.7%
21,O=C(c1ccccc1)c1c(/C=C/c2ccc(Cl)cc2)nc2ccccc2c1/C=C/c1cccs1,99.1%
22,CCCc1cc2c(=O)c(C(=O)OC)c[nH]c2cc1N(CC)CC,109%
23,Clc1ccc(-c2c3ccc(=[N+]4CCCCC4)cc-3oc3cc(N4CCCCC4)ccc23)cc1,-59.9% (active)
24,Cc1ccccc1NC(=O)N/C(N)=N/c1nc(-c2cccc([N+](=O)[O-])c2)cs1,-19.7% (active)

# System: SW-620 colon
# Experiment: as above
# Conditions: 10 µM unless noted
row,Compound,growth
1,Cc1ccc(CCC(=O)Nc2ncc(Cc3cc(Cl)ccc3Cl)s2)o1,20.8%
2,c1ccc2c(c1)nc(CN1CCOCC1)n1cc(N3CCCC3)nc21,99.7%
3,COc1ccc(-c2c(N)n[nH]c2-c2ccc(Cl)cc2O)cc1OC,102%
4,COc1cc2nc(Cl)nc(Nc3ccc(S(=O)(=O)Nc4nccs4)cc3)c2cc1OC,105%
5,CS(=O)c1cccc(-c2ccc3nc(N)n(-c4ccc(C(F)(F)F)cc4)c(=O)c3c2)c1 (configuration not stated),103%
6,NCCCNc1nc2ccccc2c2c(=O)c3cccc(Cl)c3sc12,-79.4% (active)
7,CCCCCCCCCCCCCCCCCC1=NCCN1CCOC1=C(Cl)C(=O)c2ccccc2C1=O,7.23% (active)
8,Cc1ccc(Nc2ccc(Nc3ccc(C)cc3)c3c2C(=O)c2cccc(O)c2C3=O)cc1,99.4%
9,O=Cc1c[nH]c2ccc(-c3csc4ccccc34)cc12,15.6%
10,COc1ccc2[nH]c(O)c(/C=c3/cc4c(c(-c5cc(OC)c(OC)c(OC)c5)n3)=Nc3ccccc3-4)c2c1,62.8%
11,NC(=N\N=C/c1cccc([N+](=O)[O-])c1)/C(N)=N\N=C/c1cccc([N+](=O)[O-])c1,38.9%
12,NS(=O)(=O)c1cnccc1Sc1ccncc1S(N)(=O)=O,113%
13,COc1ccc(CN2C(=O)C(Cl)=C(Nc3cccc(C(F)(F)F)c3)C2=O)cc1,28.8%
14,O=C(/C=C/c1ccco1)c1ccc(Nc2nc(Nc3ccc(F)cc3)nc(Nc3ccc(Cl)cc3)n2)cc1,84.4%
15,CCC1(C2CCCC2)NC(=O)NC1=O (configuration not stated),104%
16,COc1cc2c(cc1-c1c(C)noc1C)ncc1nc(C3CCC(F)(F)CC3)n(C3CCC(OC(F)F)CC3)c12 (configuration not stated),75.1%
17,O=C1Nc2ccc(F)cc2C12Nc1cc(Cl)ccc1S2 (configuration not stated),106%
18,COc1cccc(-c2nn(-c3ccccc3)cc2-c2ccnc(NCCNC(=O)Nc3ccc(Cl)c(Cl)c3)c2)c1,18.3%
19,O=C(Nc1ccccc1Cl)Oc1ccc(-c2ccccc2)cc1,112%

row,Compound,growth
1,O=c1c2c3c(sc2n2c(-c4cn(-c5ccccc5)nc4-c4ccc(Cl)cc4)nnc2n1Cc1ccccc1)CCCC3,110%
2,CCOC(=O)c1c2ncccc2n2c(=O)n(-c3ccccc3C)nnc12,117%
3,C=C1C(=O)O[C@H]2[C@H]1CC/C(COC(=O)C(=O)c1c[nH]c3ccccc13)=C\CC[C@@]1(C)O[C@@H]21,-64.9% (active)
4,CCCCOc1nc2ccccc2cc1C1CNC(=O)c2ccccc2N1 (configuration not stated),20.9%
5,CCCCCCCC/C=C\CCCCCCCCOc1ccccc1CC(=O)NCC[N+](C)(C)C,69.5%
6,O=C1NC(=Nc2ccc(Cl)cc2)S/C1=C\c1cn(-c2ccccc2)nc1-c1ccccc1,75.2%
7,CC(C)(C)CC(C)(C)Nc1c(-c2ccncc2)nc2cnccn12,106%
8,Fc1ccc(CNc2c3ccccc3nc3ccccc23)cc1F,23.7%
9,Cc1cc(NCc2cc(Nc3ccnc4cc(Cl)ccc34)ccc2F)nc(N2CCN(c3ccccc3)CC2)n1,46.1%
10,COc1ccc2c(c1)O/C(=C\c1cccc(OCC(=O)Nc3nc4ccccc4s3)c1)C2=O,79%
11,CC(CN1CCCCC1)C(=O)c1ccccc1 (configuration not stated),104%
12,CCN(CC)CCCNc1ccc(Nc2ccc(OC)cc2)cc1,49.7%
13,C=C1C(=O)O[C@H]2[C@H]1CC/C(CNC(=O)/C=C/c1ccc(Cl)cc1Cl)=C\CC[C@@]1(C)O[C@@H]21,-51.6% (active)
14,COc1cc(/C=C/C(=O)c2ccc(Nc3nc(Nc4ccc(F)cc4)nc(Nc4ccc(Cl)cc4)n3)cc2)cc(OC)c1OC,35.3%
15,O=C1Nc2ccccc2/C1=C/c1cn(C(=O)c2c(Cl)cccc2Cl)c2ccccc12,45.5%
16,O=C(c1ccccc1)c1c(/C=C/c2ccc(Cl)cc2)nc2ccccc2c1/C=C/c1cccs1,110%
17,CCCc1cc2c(=O)c(C(=O)OC)c[nH]c2cc1N(CC)CC,114%
18,Clc1ccc(-c2c3ccc(=[N+]4CCCCC4)cc-3oc3cc(N4CCCCC4)ccc23)cc1,-83.8% (active)
19,Cc1ccccc1NC(=O)N/C(N)=N/c1nc(-c2cccc([N+](=O)[O-])c2)cs1,31.1%
